Data: PubChem BioAssay AID1159580 (chemical genetic matrix, 2015)
In all, about 5,500 compounds went through this assay and about 2,000 (36%) were called active. Not shown: some 18% with an inconclusive outcome. No stated cut-off is given here; in the data, active means normalized growth mostly below about 0.91 (no sharp cut-off); inconclusive means no clear call, values can overlap the other calls; inactive means mostly above about 0.92. The list shows a part of the results.

Assay: chemical genetic growth profiling, strain panel (AID 1159580);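 further: tested at 20 µM; growth read once vehicle control cultures reached saturation at 30 °C; 1 = growth at the plate median or of vehicle wells; lower values mean less growth of the strain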
Details: growth OD

Measured: normalized growth

COc1ccc2c(=O)c(CC(=O)O)coc2c1
inactive: S. cerevisiae deletion strains, locus YJR066W, strain TOR1, active compounds read low 0.902 | S. cerevisiae deletion strains, locus YJR075W, strain HOC1, active compounds read low 1.01 | S. cerevisiae deletion strains, locus YKL009W, strain mrt4, active compounds read low 0.981 | S. cerevisiae deletion strains, locus YKL068W, active compounds read low 0.993 | S. cerevisiae deletion strains, locus YKL085W, strain MDH1 (second series), active compounds read low 1.01 | S. cerevisiae deletion strains, locus YKL085W, strain MDH1, active compounds read low 1.01 | S. cerevisiae deletion strains, locus YKL160W, strain elf1, active compounds read low 1.04 | S. cerevisiae deletion strains, locus YKL190W, strain CNB1, active compounds read low 1 | S. cerevisiae deletion strains, locus YKR001C, strain vps1, active compounds read low 1.03 | S. cerevisiae deletion strains, locus YKR026C, strain gcn3, active compounds read low 0.985 | S. cerevisiae deletion strains, locus YKR091W, strain srl3, active compounds read low 0.99 | S. cerevisiae deletion strains, locus YLL001W, strain dnm1, active compounds read low 1 | S. cerevisiae deletion strains, locus YLL026W, active compounds read low 0.982 | S. cerevisiae deletion strains, locus YLL041C, strain sdh2, active compounds read low 0.98 | S. cerevisiae deletion strains, locus YLR027C, strain aat2, active compounds read low 0.977 | S. cerevisiae deletion strains, locus YLR039C, strain RIC1, active compounds read low 1.07 | S. cerevisiae deletion strains, locus YLR058C, strain SHM2, active compounds read low 0.999 | S. cerevisiae deletion strains, locus YLR102C, strain apc9, active compounds read low 0.992 | S. cerevisiae deletion strains, locus YLR113W, strain HOG1, active compounds read low 0.992 | S. cerevisiae deletion strains, locus YLR221C, strain rsa3, active compounds read low 0.966 | S. cerevisiae deletion strains, locus YLR258W, strain gsy2, active compounds read low 0.992 | S. cerevisiae deletion strains, locus YLR262C, strain YPT6 (second series), active compounds read low 1 | S. cerevisiae deletion strains, locus YLR262C, strain YPT6, active compounds read low 1.03 | S. cerevisiae deletion strains, locus YLR268W, strain sec22, active compounds read low 1.02 | S. cerevisiae deletion strains, locus YLR320W, strain mms22, active compounds read low 0.972 | S. cerevisiae deletion strains, locus YLR330W, strain CHS5, active compounds read low 1.01 | S. cerevisiae deletion strains, locus YLR342W, strain FKS1 (second series), active compounds read low 1.05 | S. cerevisiae deletion strains, locus YLR342W, strain FKS1, active compounds read low 0.989 | S. cerevisiae deletion strains, locus YLR357W, strain rsc2, active compounds read low 0.988 | S. cerevisiae deletion strains, locus YLR370C, strain arc18, active compounds read low 0.974 | S. cerevisiae deletion strains, locus YLR371W, strain rom2, active compounds read low 0.997 | S. cerevisiae deletion strains, locus YLR384C, strain iki3, active compounds read low 0.966 | S. cerevisiae deletion strains, locus YLR418C, strain cdc73, active compounds read low 0.971 | S. cerevisiae deletion strains, locus YML016C, strain PPZ1, active compounds read low 1 | S. cerevisiae deletion strains, locus YML032C, strain rad52, active compounds read low 1 | S. cerevisiae deletion strains, locus YML120C, strain ndi1, active compounds read low 1 | S. cerevisiae deletion strains, locus YML124C, strain tub3, active compounds read low 0.994 | S. cerevisiae deletion strains, locus YMR058W, strain fet3, active compounds read low 0.983 | S. cerevisiae deletion strains, locus YMR078C, strain ctf18, active compounds read low 0.992 | S. cerevisiae deletion strains, locus YMR125W, strain sto1, active compounds read low 1 | S. cerevisiae deletion strains, locus YMR129W, active compounds read low 0.985 | S. cerevisiae deletion strains, locus YMR205C, strain PFK2, active compounds read low 1.05 | S. cerevisiae deletion strains, locus YMR223W, strain ubp8, active compounds read low 0.994 | S. cerevisiae deletion strains, locus YMR231W, strain pep5, active compounds read low 0.972 | S. cerevisiae deletion strains, locus YMR307W, strain GAS1, active compounds read low 1.06 | S. cerevisiae deletion strains, locus YNL067W, strain RPL9B, active compounds read low 0.999 | S. cerevisiae deletion strains, locus YNL071W, strain lat1, active compounds read low 0.986 | S. cerevisiae deletion strains, locus YNL183C, strain NPR1, active compounds read low 0.972 | S. cerevisiae deletion strains, locus YNL209W, strain ssb2, active compounds read low 1.03 | S. cerevisiae deletion strains, locus YNL233W, strain BNI4, active compounds read low 1 | S. cerevisiae deletion strains, locus YNL248C, strain rpa49, active compounds read low 0.984 | S. cerevisiae deletion strains, locus YNL250W, strain rad50, active compounds read low 0.96 | S. cerevisiae deletion strains, locus YNL271C, strain bni1, active compounds read low 0.986 | S. cerevisiae deletion strains, locus YNL298W, strain CLA4, active compounds read low 0.992 | S. cerevisiae deletion strains, locus YNL307C, strain MCK1, active compounds read low 1 | S. cerevisiae deletion strains, locus YNL322C, strain KRE1 (second series), active compounds read low 0.969 | S. cerevisiae deletion strains, locus YNL322C, strain KRE1, active compounds read low 1 | S. cerevisiae deletion strains, locus YNR049C, strain mso1, active compounds read low 0.973 | S. cerevisiae deletion strains, locus YNR052C, strain pop2, active compounds read low 0.952 | S. cerevisiae deletion strains, locus YOL012C, strain htz1 1.05 | S. cerevisiae deletion strains, locus YOL147C, strain pex11, active compounds read low 0.991 | S. cerevisiae deletion strains, locus YOR001W, strain rrp6, active compounds read low 0.917 | S. cerevisiae deletion strains, locus YOR061W, strain CKA2, active compounds read low 1.01 | S. cerevisiae deletion strains, locus YOR069W, strain VPS5, active compounds read low 0.987 | S. cerevisiae deletion strains, locus YOR070C, strain gyp1, active compounds read low 0.981 | S. cerevisiae deletion strains, locus YOR080W, strain dia2, active compounds read low 0.981 | S. cerevisiae deletion strains, locus YOR083W, strain WHI5, active compounds read low 1.04 | S. cerevisiae deletion strains, locus YOR106W, strain vam3, active compounds read low 1.01 | S. cerevisiae deletion strains, locus YOR136W, strain idh2, active compounds read low 0.981 | S. cerevisiae deletion strains, locus YOR144C, strain elg1, active compounds read low 0.993 | S. cerevisiae deletion strains, locus YOR184W, strain ser1, active compounds read low 1.07 | S. cerevisiae deletion strains, locus YOR231W, strain MKK1, active compounds read low 1 | S. cerevisiae deletion strains, locus YOR265W, strain rbl2, active compounds read low 0.973 | S. cerevisiae deletion strains, locus YOR270C, strain vph1, active compounds read low 0.978 | S. cerevisiae deletion strains, locus YOR290C, strain snf2, active compounds read low 1.01 | S. cerevisiae deletion strains, locus YOR316C, strain cot1, active compounds read low 0.991 | S. cerevisiae deletion strains, locus YPL051W, strain arl3, active compounds read low 0.996 | S. cerevisiae deletion strains, locus YPL055C, strain LGE1, active compounds read low 1.08 | S. cerevisiae deletion strains, locus YPL078C, strain atp4, active compounds read low 1.03 | S. cerevisiae deletion strains, locus YPL106C, strain sse1, active compounds read low 1.03 | S. cerevisiae deletion strains, locus YPL240C, strain hsp82, active compounds read low 0.974 | S. cerevisiae deletion strains, locus YPL241C, strain CIN2, active compounds read low 1.01 | S. cerevisiae deletion strains, locus YPL256C, strain CLN2, active compounds read low 0.983 | S. cerevisiae deletion strains, locus YPR119W, strain clb2, active compounds read low 0.985 | S. cerevisiae deletion strains, locus YPR141C, strain kar3, active compounds read low 0.99 | S. cerevisiae deletion strains, locus YPR163C, strain tif3, active compounds read low 0.995 | S. cerevisiae deletion strains, locus YPR167C, strain met16, active compounds read low 0.976 | S. cerevisiae deletion strains, strain wtn01, active compounds read low 1.04 | S. cerevisiae strains, strain wild type, active compounds read low 1.02
